Max response, negative = inhibition and Potency data for 53 molecules are collected here from PubChem BioAssay AID504847 (National Center for Advancing Translational Sciences (NCATS), 2011).

The whole screen tested about 400,000 compounds, of which about 3,700 (0.93%) were called active. Inconclusive results (about 3%) are left out. For the sample, actives were picked, then their nearest neighbours and some compounds at random. Unmarked numbers belong to inactive results. Calls come from the whole dose curve; as a rule, active = well fitted inhibition curve with a large enough effect; inconclusive = small, poorly fitted or top-dose-only effect, or another doubt; inactive = no such curve, though single readings can be large or run the other way.
% is set by controls: 0 for no effect and ±100 for the full control effect; potency is the fitted concentration of half-maximal effect.

Sequence of Vitamin D3 receptor (Homo sapiens) (P11473 whole entry, looked up): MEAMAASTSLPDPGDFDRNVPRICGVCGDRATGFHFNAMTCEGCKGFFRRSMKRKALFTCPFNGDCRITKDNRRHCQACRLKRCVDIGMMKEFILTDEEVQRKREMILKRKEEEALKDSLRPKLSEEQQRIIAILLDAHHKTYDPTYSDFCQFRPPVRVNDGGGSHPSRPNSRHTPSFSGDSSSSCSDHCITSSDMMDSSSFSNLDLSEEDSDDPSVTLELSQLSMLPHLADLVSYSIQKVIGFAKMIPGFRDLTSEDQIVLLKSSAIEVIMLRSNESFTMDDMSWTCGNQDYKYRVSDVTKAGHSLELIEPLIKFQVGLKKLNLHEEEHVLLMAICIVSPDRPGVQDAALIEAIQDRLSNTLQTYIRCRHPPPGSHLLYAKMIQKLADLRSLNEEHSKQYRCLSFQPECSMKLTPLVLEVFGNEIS

For the assay, the target named is Vitamin D3 receptor (Homo sapiens) (UniProt P11473). In words: Inhibitors of the vitamin D receptor (VDR): qHTS. The note with it: VDR-SRC2-3 peptide fluorescence polarization, 2 h; max response, negative = inhibition: active compounds read low. A digest of the protocol:
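Compounds are added to VDR with labelled SRC2-3 coactivator peptide and held 2 h at room temperature. Inhibition of the VDR–peptide interaction is then read as a change in fluorescence polarization.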
In general terms: qHTS replaces the single test concentration by a dilution series.
On to `CC[C@]1([C@H]2O[C@@H]([C@@H]3O[C@](O)(CO)[C@@H](C)C[C@H]3C)C[C@H]2C)CC[C@@H]([C@]2(C)CC[C@@]3(C[C@@H](O)[C@@H](C)[C@@H]([C@H](C)[C@H](OC)[C@H](C)C(=O)O)O3)O2)O1`, for which the max response, negative = inhibition is 3.44%.
`O=C1N=C(N2CCc3ccccc3C2)S/C1=C\c1ccc(O)cc1`: the max response, negative = inhibition was 17.3%.
Still for that read-out and setting: the value for `O=C(NCCCc1ccccc1)c1ccc2c(c1)sc1nc(-c3ccc(F)cc3)cn12` was 9.26%.
Consider `O=c1cc(CO)oc(C(Nc2cccc([N+](=O)[O-])c2)c2ccccn2)c1O` (stereo not drawn), for which the Potency was 79.4 µM (active).
Regarding `Cc1ccc(Cn2c(C)nc3c(c2=O)c2nc4ccccc4nc2n3Cc2ccco2)cc1`, the Potency is 56.2 µM (active).
Regarding `CCCN1CCN(CCCNC(=O)c2cnn(-c3ccc(C)cc3)c2-n2cccc2)CC1`, the max response, negative = inhibition is 13.2%.
Same read-out and setting: the value for `CCOC(OCC)OCC` was -7.21%; that for `Cc1cccc(C2CC(=O)Oc3c2c(=O)n(C)c2ccccc32)c1` (stereo not drawn) was 0.823%.
Same read-out and setting: the result for `COc1ccc(-c2nc3scc(CCNS(=O)(=O)c4cc(F)ccc4OC)n3n2)cc1OC` reads 0.564%; that for `COc1ccc(Cl)cc1NC(=O)CSc1nc(=O)[nH]c2c1CCCC2`, -3.46%.
For `COc1ccc(CNC(=O)CSc2nc3ccccc3nc2Cc2ccccc2)cc1`, the max response, negative = inhibition was -10.7%.
Still for that read-out and setting: the value for `CCOC(=O)C1CCCN(C(=O)CN(c2ccc(OC)cc2)S(=O)(=O)c2c(C)noc2C)C1` (stereo not drawn) was -22.5%; that for `O=C(O)c1ccc(CSc2nc3cccnc3n2Cc2cccc(F)c2)cc1` was 9.37%.
On the same count and under the same terms, the value for `COCCn1c(=O)c(-c2cc(F)cc(F)c2)nc2cnc(N3CCNCC3)nc21` was -11.9%.
On to `O=C(O)c1ccccc1CSc1nc2ccccc2s1`, for which the Potency was 89.1 µM (active).
Turning to `Cc1cccc(N2CCN(C(=O)c3oc(=O)c4ccccc4c3-c3ccccc3)CC2)c1C`, the max response, negative = inhibition was -3.42%.
The same measure, in the same setting: the value for `CC(C)c1ccc(S(=O)(=O)Nc2ccc(O)c(Sc3nc4ccccc4s3)c2)cc1` was -4.7%; that for `COc1ccc(CC(=O)Nc2ccc(-c3nc4ccccc4s3)c(C)c2)cc1` was -0.795%.
Same read-out and setting: the value for `O=S(=O)(c1cccc(C(F)(F)F)c1)N1CCN(c2nc(-c3cccs3)nc3ccccc23)CC1` was 3.96%; that for `O=C(Cn1nc(C(F)(F)F)c2c1CCCC2)Nc1ccc(Cl)cc1` was 4.81%; that for `CCOC(=O)C1(CCOC)CCN(Cc2ccc(C(=O)OC)cc2)CC1` was 15.5%.
On the same count and under the same terms, the result for `COc1cccc(C(=O)CC(=O)C(=O)Nc2ccc([N+](=O)[O-])cc2C)c1` reads -6.66%; that for `O=C(Cn1ncc(N2CCCC2)c(Br)c1=O)c1ccc(Cl)cc1`, -1.29%.
`O=C(Cn1nc(CNc2ccc(Cl)cc2)[n+]2c1CCCCC2)c1ccc(Cl)cc1`: the Potency is 79.4 µM (active).
Turning to `CCc1cc2c(cc3c(=O)n(CC(=O)NCc4cccc(Cl)c4)nc(CC)n32)s1`, the max response, negative = inhibition is -17.2%.
On the same count and under the same terms, the result for `COc1cc(C(=O)NCCS(=O)(=O)N2CCN(c3ccccc3)CC2)cc(OC)c1OC` reads 22.4%.
Take `COc1ccccc1N1CCN(/N=C\C(Br)=C\c2ccccc2)CC1`: the Potency was 44.7 µM (active).
As for `COc1cc2c(cc1OC)CC(=O)N(CCCN(C)C[C@H]1Cc3cc(OC)c(OC)cc31)CC2`, the max response, negative = inhibition was 7.93%.
On the same count and under the same terms, the result for `COc1ccc(NC(=O)CCCc2nnc3n(CCC(C)C)c(=O)c4sccc4n23)c(OC)c1` reads -1.71%.
Same read-out and setting: the result for `CCOCCCNC(=O)c1c(NC(=O)Cc2coc3ccc(C)cc23)sc2c1CCC2` reads 8.22%; that for `COc1ccccc1-c1noc(CSc2nnc(-c3ccccc3)n2-c2ccc(C)c(C)c2)n1`, 5.39%; that for `CC(C)c1ccc(C2C(C#N)=C(N)Oc3c2oc(CO)cc3=O)cc1` (stereo not drawn), -3.81%.
As to `C[C@@H](NC(=O)OC(C)(C)C)c1nnc(S(=O)(=O)Cc2ccccc2)o1`, the Potency was 28.2 µM (active).
On to `CC(C)(C)c1ccc(S(=O)(=O)Nc2ccc(O)c(Sc3nc4ccccc4s3)c2)cc1`, for which the max response, negative = inhibition was -10.5%.
The same measure, in the same setting: the result for `Cc1ccc(OC(=O)CCC(=O)Nc2ccc(Br)cc2)cc1` reads 4.03%; that for `O=C(NCc1ccccc1)c1cccc(NC(=O)N2CCSc3ncccc32)c1`, 4.27%; that for `CCOc1ccc(CC(=O)NCCc2csc3nc(-c4ccccc4F)nn23)cc1`, 13.3%.
On to `CCCCN1C(=O)/C(=C(/C#N)C(N)=O)c2ccccc21`, for which the Potency was 50.1 µM (active).
On to `Cc1cc(C)cc(Oc2nc3c(C)cccn3c(=O)c2/C=C(\C#N)C(=O)NC2CCS(=O)(=O)C2)c1` (stereo not drawn), for which the Potency is 20 µM (active).
Take `Cc1ccccc1NC(=O)CSC(=O)c1ccccc1`: the Potency is 79.4 µM (active).
As to `Cc1csc(-c2coc3cc(O[C@@H]4O[C@H](CO)[C@@H](O)[C@@H](O)[C@H]4O)ccc3c2=O)n1`, the max response, negative = inhibition is 9.43%.
Still for that read-out and setting: the result for `O=C(c1ccco1)N1CCC2(CC1)CN(c1ncccn1)C2` reads -6.75%.
On to `Cc1ccc(NC(=O)C2CCN(S(=O)(=O)c3cc(-c4noc(C)n4)ccc3C)CC2)c(C)c1`, for which the max response, negative = inhibition is 14.7%.
As to `Cc1cccc2nc(-c3ccc(Cl)s3)c(Nc3ccc4c(c3)OCCO4)n12`, the max response, negative = inhibition was -14.5%.
Still for that read-out and setting: the value for `CCc1cc2c(cc3c(=O)n(CC(=O)NCCc4ccc(OC)c(OC)c4)ncn32)s1` was 14.2%; that for `CC(C)(C)c1ccc(C(=O)Nc2ccc3c(c2)CCCN3C(=O)c2cccs2)cc1` was -1.02%.
Same read-out and setting: the value for `Cc1ccc(NC(=O)C(=O)NCC(c2cccnc2)N2CCOCC2)cc1` (stereo not drawn) was 7.68%.
On the same count and under the same terms, the value for `CCCCC(=O)Nc1c2c(nn1-c1ccc([N+](=O)[O-])cc1)CS(=O)(=O)C2` was -18.5%.
As for `COc1cc(C(=S)N2CCOCC2)cc(OC)c1OC(=O)c1cc([N+](=O)[O-])cc([N+](=O)[O-])c1`, the max response, negative = inhibition is -18.9%.
Regarding `CC(=O)N(C1=C(Cl)C(=O)c2ccccc2C1=O)c1ccc(C(=O)O)cc1`, the Potency was 7.08 µM (active).
For `Cc1cc(C(=O)COC(=O)CCCN2C(=O)c3ccccc3C2=O)c(C)n1C`, the max response, negative = inhibition was 11.4%.
Turning to `O=C(O)c1ccccc1NC(=O)c1ccccc1-c1ccccc1C(=O)O`, the max response, negative = inhibition is -22.4%.
Still for that read-out and setting: the result for `Cc1cccn2c(=O)c3cc(C(=O)NC4CCCCC4)sc3nc12` reads 8.23%.
